# Measurements from PubChem BioAssay AID588727 (Southern Research Specialized Biocontainment Screening …, 2011).
# About 450 (0.13%) of roughly 350,000 compounds were called active. No rule for the calls is given here. Only a sample is shown. Results with a measured potency or affinity are listed apart.
# Experiment: inhibitors of VEEV TC-83 cytopathic effect, confirmation, Vero cells (AID 588727)
# Settings: VEEV TC-83 cytopathic effect inhibition, at 20 µM
# [1] = stronger effect = higher value unless noted
# [2] = measured here: 10K pilot screen inhibition, stronger effect = higher value
smiles,measurement,setting,value
COC(=O)c1ccc(C(=O)OCc2nc3cc4ccccc4cc3[nH]2)cc1,inhibition,[1],0.06% (inactive)
Nc1ccc(C(=O)OCc2nc3ccccc3[nH]2)cc1,inhibition,[1],2.64% (inactive)
COc1ccc(CN(CC(=O)NCc2ccc(F)cc2)C(=O)c2csnn2)cc1,inhibition,[1],1.52% (inactive)
COc1ccc(NC(=O)c2nc[nH]c2C(=O)NCC(=O)OC(C)(C)C)cc1,inhibition,[1],3.26% (inactive)
Cc1cccc(C(=O)NNC(=S)NC(=O)c2ccccc2)c1,inhibition,[1],46.7% (inactive)
Cc1ccc(C(=O)NNC(=O)c2ccco2)cc1,inhibition,[1],1.42% (inactive)
Cc1ccc(C(=O)NC(=S)NNC(=O)c2ccccc2)cc1,inhibition,[1],0.96% (inactive)
Cc1cccc(C(=O)NC(=S)NCc2ccccc2)c1,inhibition,[1],2.47% (inactive)
O=C(NNC(=S)NC(=O)c1ccco1)c1ccc(F)cc1,inhibition,[1],0.7% (inactive)
O=C(NNC(=S)NC(=O)c1cccs1)c1ccc(O)cc1,inhibition,[1],3.95% (inactive)
Cc1cccc(C(=O)NC(=S)NNC(=O)c2cccs2)c1,inhibition,[1],inactive
O=C(NNC(=S)NC(=O)c1ccccc1)c1ccc(O)cc1,inhibition,[1],4.47% (inactive)
COc1ccccc1NC(=O)C1CCN(S(=O)(=O)c2cccc3nonc23)CC1,inhibition,[1],9.33% (inactive)
CCOC(=O)c1ccc(NC(=O)CSc2nnc(CNc3ccc(OC)cc3)n2C)cc1,inhibition,[1],0.98% (inactive)
O=C(c1ccc(N2CCOCC2)c([N+](=O)[O-])c1)N1CCCCC1,inhibition,[1],2.47% (inactive)
CC1CC(C)CN(CCCNC(=O)CN2C(=O)c3cccnc3Oc3ccccc32)C1 (centres undefined),inhibition,[1],inactive
O=C(CCC(=O)OCC(=O)c1ccc([N+](=O)[O-])cc1)Nc1ccccc1Cl,inhibition,[1],inactive
CCOc1ccc(CN2CCN(Cc3cn(CC)nc3C)CC2CCO)cc1 (centres undefined),inhibition,[1],inactive
CCOC(=O)c1sc2nc(C)nc(Nc3ccc(OC)cc3)c2c1C,inhibition,[1],3.17% (inactive)
COc1ccc(C(=O)Nc2ccccc2C(=O)N2CCCCCC2)cc1OC,inhibition,[1],5.61% (inactive)
CN1CCN(CCC(=O)Nc2ccc(C3CCCC3)cc2)CC1,inhibition,[1],4.6% (inactive)
O=C(Nc1ccc(N2CCN(C(=O)c3ccco3)CC2)cc1)c1cccnc1Cl,inhibition,stronger effect = higher value,0.8% (inactive)
same,inhibition,[2],1.86%
COc1ccc(C)cc1NC(=O)C1CCN(C(=O)Cc2ccccc2)CC1,inhibition,[1],0.59% (inactive)
Cc1cccc(C(=O)NC(=S)NNC(=O)COc2c(C)cccc2C)c1,inhibition,[1],1.29% (inactive)
COc1ccc(C(=O)NC(=S)NNC(=O)c2ccc(C)cc2)cc1,inhibition,[1],50.1% (inactive)
COc1ccccc1C(=O)NNC(=S)NC(=O)c1sc2ccccc2c1Cl,inhibition,[1],4.48% (inactive)
COc1ccc(C(=O)NNC(=S)NC(=O)c2ccc(OC)cc2)cc1,inhibition,[1],2.82% (inactive)
COc1ccc(C(=O)NC(=S)NNC(=O)COc2ccccc2)cc1,inhibition,[1],1.92% (inactive)
Cc1cccc(C)c1OCC(=O)NNC(=S)NC(=O)C1CC1,inhibition,[1],9.29% (inactive)
O=C(COc1ccccc1)NNC(=S)NC(=O)c1ccccc1,inhibition,[1],52.2% (inactive)
COc1ccccc1C(=O)NC(=S)NNC(=O)c1sc2ccccc2c1Cl,inhibition,[1],0.8% (inactive)
CCCc1nnc(NC(=O)CNc2ccc(F)cc2)s1,inhibition,[1],1.71% (inactive)
CN(C)c1ccc(CNC(=O)c2cc(S(=O)(=O)N3CCCC3)cn2C)cc1,inhibition,stronger effect = higher value,0.58% (inactive)
same,inhibition,[2],0.765%
Cc1ccc(C)c(S(=O)(=O)N/N=C/c2ccc(N3CCOCC3)cc2)c1,inhibition,[1],13% (inactive)
COc1ccc(-c2nnc(SCc3cccc(C)c3)n2N)cc1,inhibition,[1],1.8% (inactive)
O=c1n(Cc2ccccc2Cl)nc2n1-c1ccccc1SC2,inhibition,[1],1.6% (inactive)
CN1CCN(NC(=O)c2cn(-c3ccccc3)nc2-c2cccc(Br)c2)CC1,inhibition,[1],4.96% (inactive)
COc1ccc(C(=O)NNC(=S)NC(=O)c2ccco2)cc1,inhibition,[1],3.21% (inactive)
O=C(NC(=S)NNC(=O)c1cc2ccccc2cc1O)c1ccco1,inhibition,[1],35.8% (inactive)
COc1ccc(C(=O)NC(=S)NCCc2ccccc2)cc1,inhibition,[1],inactive
O=C(CCc1ccccc1)NNC(=S)NC(=O)c1ccccc1,inhibition,[1],8.58% (inactive)
CC1CCN(c2ccc(C(=O)OCC(=O)NCCN3C(=O)CSC3=O)cc2[N+](=O)[O-])CC1,inhibition,[1],2.94% (inactive)
Nc1nc(=O)n(C2CCCO2)cc1Br (centres undefined),inhibition,[1],inactive
CCCCn1nnnc1SCC(=O)NCc1ccco1,inhibition,[1],0.76% (inactive)
CCOc1ccc(CCNC(=O)CCc2nnc3ccc(N4CCOCC4)nn23)cc1OCC,inhibition,[1],0.04% (inactive)
CCN(CC(=O)Nc1ccc(NC(C)=O)cc1)C(=O)C12CC3CC(CC(Cl)(C3)C1)C2,inhibition,[1],inactive
Cn1cc(C(=O)Nc2ccc(Cl)c(Cl)c2)cn1,inhibition,[1],0.63% (inactive)
O=C(Nc1ccc(F)c([N+](=O)[O-])c1)c1cccs1,inhibition,[1],0.78% (inactive)
O=C(NC(Cc1c[nH]c2ccccc12)C(=O)Nc1ccc(OC(F)(F)F)cc1)c1cccs1 (centres undefined),inhibition,[1],11.9% (inactive)
O=C(NC(Cc1c[nH]c2ccccc12)C(=O)N/N=C/c1ccc(Cl)cc1)c1cccs1 (centres undefined),inhibition,[1],6% (inactive)
O=C(NC(Cc1c[nH]c2ccccc12)C(=O)O)c1cccs1 (centres undefined),inhibition,[1],0.43% (inactive)
Cc1cc(C)nc(N2C(=O)CC(C(=O)O)NC2=NCCc2c[nH]c3ccccc23)n1 (centres undefined),inhibition,[1],inactive
COc1ccc(/C=N/NC(=O)c2c(-c3ccccc3)noc2C)cc1,inhibition,[1],1.23% (inactive)
COc1cc2nc(N(CCCN(C)C)C(=O)c3ccc(S(=O)(=O)N4CCc5ccccc54)cc3)sc2cc1OC,inhibition,[1],5.52% (inactive)
CN(C)CCCN(C(=O)c1ccc(S(=O)(=O)N2CCc3ccccc32)cc1)c1nc2c(Cl)cccc2s1,inhibition,[1],12.6% (inactive)
O=C(NC1CONC1=O)OCC(Cl)(Cl)Cl (centres undefined),inhibition,[1],inactive
CCc1nnc(NC(=O)C2CC(=O)N(Cc3ccco3)C2)s1 (centres undefined),inhibition,[1],2.16% (inactive)
Cc1cccc[n+]1CC(=O)c1ccc([N+](=O)[O-])cc1,inhibition,[1],inactive
Cc1cc(C)c[n+](CC(=O)c2ccc(C)c([N+](=O)[O-])c2)c1,inhibition,[1],0.1% (inactive)
S=C(N/N=C/c1ccc2ncccc2c1)Nc1ccccc1,inhibition,[1],9.82% (inactive)
O=C(Nc1ccc2c(c1)CCCN2C(=O)c1cccs1)c1ccccc1,inhibition,[1],6.53% (inactive)
COc1ccccc1C(=O)Nc1ccc2c(c1)CCCN2C(=O)c1cccs1,inhibition,[1],4.26% (inactive)
